40 compounds from PubChem BioAssay (Tox21) can be followed below.

Inconclusive results are not listed. Unmarked numbers belong to inactive results. Calls of active or inactive are those of the source. The call rests on the fitted dose curve; in most records, active means well fitted cell-killing curve with a large enough effect in the repeat runs; inconclusive means weak or mixed curves, or effect the other way; inactive means flat fitted curve, though single readings scatter.
On the % scale 0 is the no-effect control and ±100 the full control effect.

The assay is described as follows: qHTS assay to identify small molecule antagonists of the androgen receptor (AR) signaling pathway using the MDA cell line in the presence of 0.5 nM R1881 - cell viability counter screen (AID 1259242). Further: nearly all actives have a fitted effect of over 45% in size. The note with it: MDA-kb2 viability, CellTiter-Fluor protease fluorescence, 16 h; series mostly up to 92.4 µM; viability change, negative = cytotoxic: at the top concentration. The source says:
U.S. Tox21 Program National Center for Advancing Translational Sciences [NCATS] NIH Chemical Genomics Center [NCGC] U.S. Environmental Protection Agency [EPA] National Institutes of Environmental Health Sciences [NIEHS] National Toxicology Program [NTP] U.S. Food and Drug Administration [FDA] Tox21 Assay Overview: Androgen receptor (AR) is an important member of the nuclear receptor family. Its signaling plays a critical role in AR-dependent prostate cancer and other androgen related diseases. Considerable attention has been given in the past decades to develop methods to study and screen for the environmental chemicals that have the potential to interfere with metabolic homeostasis, reproduction, developmental and behavioral functions. Therefore AR binding assay for screening androgen antagonists can be used to identify potential endocrine disruptors. MDA-kb2 cells (from ATCC, deposited by Wilson et al.) were used to screen for AR inhibitors against Tox21 compound libraries. These cells are human breast carcinoma cells that were stably transfected with a luciferase reporter gene under control of the MMTV promoter that contains response elements for both androgen receptor (AR) and glucocorticoid receptor (GR). The current screening for identification of AR inhibitors against Tox21 libraries used lower concentration of (0.5 nM) R1881 as a stimulator. The cytotoxicity of the Tox21 compound libraries against MDA-kb2 cell line was tested by measuring live-cell protease activity using CellTiter-Fluor assay in the same wells.
Tox21 Assay Protocol Summary: MDA-kb2 cells (cells cultured without CO2) were dispensed at 3,000 cells/well in 4 uL of culture medium into white wall/solid-bottom 1536-well plates (Corning Life Sciences, Corning, NY) using a Multidrop Combi (ThermoFisher Scientific, Waltham, MA) dispenser. After the assay plates were incubated at a 37C and 0% CO2 for 5 hr, 23 nL of compounds dissolved in DMSO, positive controls or DMSO only was transferred to the assay plate by a Pintool station (Kalypsys, San Diego, CA). The transfer of compounds was followed by the addition of 1 uL of 0.5 nM (final concentration) agonist (R1881)/culture medium using a Flying Reagent Dispenser (FRD, Aurora Discovery, San Diego, CA). The plates were incubated at 37C and 0% CO2 for 16 hr. For cytotoxicity assay, 1 uL of CellTiter-Fluor reagent (Promega Corporation, Madison, WI) was added to each well using the FRD and after 30 min incubation at 37C and 0% CO2, The fluorescence intensity was measured using ViewLux plate reader (PerkinElmer, Shelton, CT).
For the compound `CC(=O)OCC(=O)[C@@]12N=C(C)O[C@@H]1C[C@H]1[C@@H]3CCC4=CC(=O)C=C[C@]4(C)[C@H]3[C@@H](O)C[C@@]12C`, the result was inactive.
In the case of `COCCCOc1ccnc(CS(=O)c2nc3ccccc3[nH]2)c1C` (stereo not given), the “viability change, negative = cytotoxic” value was 0.968% [at 42.5 µM].
Turning to `OCC(CO)(CBr)CBr`, the result was inactive.
Same read-out and setting: with `Cc1ccc(S(N)(=O)=O)cc1` the entry was “inactive”; with `O=c1[nH]c(=O)n([C@H]2C[C@H](O)[C@@H](CO)O2)cc1Br`, “inactive”.
For `CCCCCCCCCCCCS`, the outcome was inactive.
Still for that read-out and setting: with `CCCCCCCCCCCCCCO` the entry was “inactive”; with `Oc1cccc2ccccc12`, “inactive”; with `O=P(OC(CCl)CCl)(OC(CCl)CCl)OC(CCl)CCl`, “inactive”.
With `CC(O)COCC(C)O` (stereo not given), the outcome was inactive.
For `CCc1cccc(C)c1N`, the result was inactive.
Still for that read-out and setting: the value for `CCCCCCCCC/C=C/CC1CC(=O)OC1=O` (stereo not given) was “inactive”.
With `O=S(=O)(O)c1ccc2ccccc2c1`, the outcome was inactive.
Take `O=C=NCCCCCCN=C=O`: the result was inactive.
On the same count and under the same terms, the value for `O=C1CCC(N2C(=O)c3ccccc3C2=O)C(=O)N1` (stereo not given) was “inactive”.
For the compound `OCc1cccnc1`, the result was inactive.
Same read-out and setting: the value for `CC(C)(N)CO` was “inactive”; that for `CCC(O)OC(O)CC` (stereo not given) was “inactive”.
As for `OCCOCCN1CCN(C2=Nc3ccccc3Sc3ccccc32)CC1`, the result was inactive.
On to `CC1=CCC2CC1C2(C)C` (stereo not given), for which the result was inactive.
Same read-out and setting: the value for `CN(C)CCC(c1ccc(Cl)cc1)c1ccccn1` (stereo not given) was “inactive”.
The same measure, in the same setting: with `O=C(O)CCCCCCCCCCC(=O)O` the entry was “inactive”; with `O=C(O)CC(C(=O)O)C(CC(=O)O)C(=O)O` (stereo not given), “inactive”.
The same measure, in the same setting: the value for `CCCC(C)=O` was “inactive”.
For `CCN(CC)CCCC(C)Nc1ccnc2cc(Cl)ccc12` (stereo not given), the viability change, negative = cytotoxic was -8.89% [at 8.39 µM].
As for `CC(C)CC(=O)CC(C)C`, the outcome was inactive.
Turning to `COc1ccc(Nc2ccccc2)c(C)c1`, the outcome was inactive.
Turning to `ON=C1CCCCC1`, the result was inactive.
For the compound `O=C(O)c1ccccc1C(c1ccc(O)cc1)c1ccc(O)cc1`, the result was inactive.
As for `CC(=O)Nc1ccccc1`, the outcome was inactive.
Same read-out and setting: the value for `C#C[C@]1(O)CC[C@H]2[C@@H]3CCC4=CC(=O)CC[C@@H]4[C@H]3CC[C@@]21C` was “inactive”; that for `O=C(O)c1ccc(C(=O)O)cc1` was “inactive”.
`CSCCC=O`: the outcome was inactive.
The same measure, in the same setting: the value for `CCCCCC1=CCCC1=O` was “inactive”; that for `COc1ccc(Cl)cc1C(=O)NCCc1ccc(S(=O)(=O)NC(=O)NC2CCCCC2)cc1` was “inactive”; that for `CCCCCCOCCO` was “inactive”.
Still for that read-out and setting: with `CCCCC(CC)CO` (stereo not given) the entry was “inactive”.
Take `Nc1ccccc1[N+](=O)[O-]`: the result was inactive.
Still for that read-out and setting: the value for `COc1cc(Cc2cnc(N)nc2N)cc(OC)c1OC` was “inactive”; that for `CCOC(=O)NNc1nncc2ccccc12` was “inactive”.
